Activity calls are given as the source filed them.
Experiment: S. pombe growth modifiers, basal conditions – strain 972, OD600, 24 h, no modulator, primary screen (AID 1090);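 further: basal condition with compound alone and no growth modifier present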
Details: S. pombe 972 growth, higher = more signal, called active from +8 up or from −8 down
Further: test concentration not given here.

Row | Compound | z-score
1 | COC(=O)[C@@]1(Cc2ccccc2)[C@H]2c3cc(C(=O)N4CCCC4)n(CCSCCO)c3C[C@H]2CN1C(=O)c1ccccc1 | 0.307 (inactive)
2 | CCOC(=O)C1=C[C@@H](C(C)(C)C)N(S(=O)(=O)c2ccc(C)cc2)[C@H]1c1cccc(Cl)c1 | 2.35 (inactive)
3 | C=C[C@H](C)[C@H](OC(=O)Nc1ccc(OC)cc1)c1ccc(OCCO)cc1 | -2.2 (inactive)
4 | C[C@]1(C(=O)O)c2ccccc2C(=O)N(Cc2ccc(OC(F)(F)F)cc2)[C@H]1c1ccc(CO)cc1 | -0.767 (inactive)

Experiment: budding yeast growth modifiers under rapamycin – strain BY4716, OD600, 96 h, primary screen (AID 1091)
Details: S. cerevisiae BY4716 + rapamycin, higher = more signal, called active from +8 up or from −8 down

Row | Compound | z-score
5 | COc1cc(NN2C(C(O)c3ccc(I)cc3)C=CC3C(=O)N(c4ccccc4)C(=O)C32)cc(OC)c1OC (stereo not given) | 0.0332 (inactive)
6 | CN(C)CCCC[C@@H]1NC(=O)[C@@H]2C[C@H](C(=O)O)[C@H](c3cccc(OCCO)c3)N2C1=O | -0.273 (inactive)
7 | CN1C(=O)C2C=CC(C(O)c3cc(C(F)(F)F)cc(C(F)(F)F)c3)N(Nc3ccccc3)C2C1=O (stereo not given) | -0.785 (inactive)
8 | C=C(/C(=C/C[C@H](OC(=O)c1ccncc1)c1ccccc1OCCO)c1cnc2ccccc2c1)C(C)C | 2.22 (inactive)
9 | COC(=O)[C@@]1(Cc2ccccc2CN=[N+]=[N-])N=C(c2ccc(OCCCO)cc2)O[C@H]1c1ccccc1 | 35.9 (active)
10 | C=CCC(OC(C)=O)[C@@H]1[C@@H](N(Cc2cccc3ccccc23)C(=O)c2ccc(-c3ccccc3)cc2)c2cc(OCCCO)ccc2N1C(=O)c1ccc(-c2ccccc2)cc1 (stereo not given in full) | -0.415 (inactive)
11 | COC(=O)[C@@]1(Cc2ccc(F)cc2)[C@H]2c3cc(C(=O)N(C)C)n(Cc4c(CO)[nH]cc(C)c4=O)c3C[C@H]2CN1C(=O)c1ccccc1 | 0.796 (inactive)
12 | CN(C)C(=O)[C@]1(CCS(=O)(=O)c2ccccc2)N=C(c2ccc(OCCCO)cc2)O[C@@H]1c1ccccc1 | 4.54 (inactive)
13 | CC(C)OC(=O)CC(=O)CC(O)c1ccc([N+](=O)[O-])cc1 (stereo not given) | -0.34 (inactive)
14 | CCN(CC)c1ccc(N2CC=CC34O[C@@H]5/C=C\CCC(C)OC(=O)C5[C@H]3C(=O)N(C(C)CO)[C@@H]4C2=O)cc1 (stereo not given in full) | -0.0932 (inactive)
15 | Cc1ccc(C(C)CC(O)C2C=CC3C(=O)N(c4ccccc4)C(=O)C3N2Nc2ccc(C#N)cc2)o1 (stereo not given) | -3.16 (inactive)
16 | Cc1ccc(F)cc1S(=O)(=O)N[C@@H]1CCN(Cc2cccc3[nH]ccc23)C1 | -0.639 (inactive)
17 | O=C1C2C=CC(C(O)c3ccco3)N(Nc3ccccc3)C2C(=O)N1c1ccccc1 (stereo not given) | 0.662 (inactive)
18 | CCOC(=O)C1=CCC(c2ccco2)N(S(=O)(=O)c2ccc(C)cc2)C1 (stereo not given) | -0.013 (inactive)
19 | O=C(NCCN1CCOCC1)[C@@H]1c2ccccc2C(=O)N(Cc2ccccc2)[C@H]1c1ccc(CO)cc1 | -0.412 (inactive)
20 | CCOC(=O)C1=C[C@@H](c2ccccc2)N(S(=O)(=O)c2ccc(C)cc2)[C@H]1c1ccccc1 | 0.958 (inactive)
21 | COCCOC(=O)N1C(=O)[C@@]2(c3cc(C#Cc4ccc(OC)cc4)ccc31)[C@H](c1ccc(OCCO)cc1)N1[C@H](c3ccccc3)[C@H](c3ccccc3)OC(=O)[C@H]1[C@@H]2C(=O)Nc1nc2ccccc2s1 | 1.96 (inactive)
22 | [N-]=[N+]=Nc1ccccc1C[C@]1(C(=O)O)N=C(c2ccc(OCCCO)cc2)O[C@H]1c1ccccc1N=[N+]=[N-] | -1.17 (inactive)

Row | Compound | z-score
23 | CC=CC(O)C1C=CC2C(=O)NC(=O)C2N1Nc1ccccn1 (stereo not given) | 0.544 (inactive)
24 | CCOC(=O)C1=C[C@@H](C(C)(C)C)N(S(=O)(=O)c2ccc(C)cc2)[C@H]1c1ccccc1 | 1.41 (inactive)
25 | COC(=O)[C@@]1(Cc2ccc(F)cc2)[C@H]2c3cc(C(=O)N4CCCC4)n(CC4CC4)c3C[C@H]2CN1C(=O)c1ccccc1 | 0.125 (inactive)
26 | CO[C@H]1O[C@H](CO)[C@@H](OC(=O)Nc2ccc(C#N)cc2)[C@@H]2OC(=O)[C@H](Cc3cccc(Br)c3)C/C=C/C[C@@H](Cc3cccc(Br)c3)C(=O)O[C@@H]12 | 27.2 (active)
27 | COC(=O)[C@@]1(Cc2ccccc2)[C@H]2c3cc(C(=O)N(C)C)n(CCn4cc([N+](=O)[O-])nc4C)c3C[C@H]2CN1C(=O)c1ccccc1 | 0.253 (inactive)
28 | Cc1ccc(N2C(=O)c3ccccc3[C@](C)(C(=O)NCc3ccccc3)[C@@H]2c2ccc(CO)cc2)nc1 | -0.0557 (inactive)
29 | COC(=O)[C@@]1(Cc2ccc(F)cc2)[C@H]2c3cc(C(=O)N4CCCC4)n(C)c3C[C@H]2CN1C(=O)c1ccccc1 | -0.658 (inactive)
30 | CC(C)C(=C=CC[C@@H](O)c1cccc(OCCO)c1)C[C@@H](O)c1ccccn1 | -0.419 (inactive)
31 | O=C(O)[C@H]1C[C@H]2C(=O)N[C@@H](Cc3ccccc3)C(=O)N2[C@H]1c1cccc(OCCO)c1 | -0.629 (inactive)
32 | COc1ccc([Si](C)(C)[C@@H]2[C@@H](CC(=O)N3Cc4ccccc4C[C@H]3CO)O[C@]3(C(=O)N(Cc4ccc(N5CCC5=O)cc4)c4ccccc43)[C@H]2C)cc1 | 3.23 (inactive)
33 | Cc1ccc([C@H]2C(C(=O)O)=C[C@@H](C(C)(C)C)N2S(=O)(=O)c2ccc(C)cc2)cc1 | 0.118 (inactive)
34 | CN1C(=O)[C@@]2(Cc3ccccc3)N=C(c3ccc(OCCCO)cc3)O[C@H]2c2ccccc21 | 0.843 (inactive)
35 | COCCCNC(=O)[C@@]1(Sc2ccc(C)cc2)CC(=O)N(C(C)C)[C@@H]1c1ccc(CO)cc1I | 0.445 (inactive)
36 | CC(C)C(=C=CC[C@@H](O)c1cccc(OCCO)c1)C[C@@H](O)COCc1ccccc1 | -0.845 (inactive)
37 | COC(=O)[C@@]1(Cc2ccccc2)[C@H]2c3cc(C(=O)N4CCCC4)n(CCSCCO)c3C[C@H]2CN1C(=O)c1ccccc1 | -0.0727 (inactive)
38 | CCOC(=O)C1=C[C@@H](C(C)(C)C)N(S(=O)(=O)c2ccc(C)cc2)[C@H]1c1cccc(Cl)c1 | 3.04 (inactive)
39 | C=C[C@H](C)[C@H](OC(=O)Nc1ccc(OC)cc1)c1ccc(OCCO)cc1 | -1.43 (inactive)
40 | C[C@]1(C(=O)O)c2ccccc2C(=O)N(Cc2ccc(OC(F)(F)F)cc2)[C@H]1c1ccc(CO)cc1 | -0.686 (inactive)

Reference: PubChem BioAssay
